In the library only some 21% were active in any assay of this set; here they are far more common.
NS1 function inh – inhibitors of influenza NS1 protein function; actives 0.4% (n = 270,000); AID 2326; Potency, µM (series often up to 46.1 µM), inactives show at the top dose activity, positive = more growth; calls by dose curve; also: potency is read from the fitted curve at half-maximal effect; actives are rising curves; nearly all actives have a fitted effect of over 50% in size
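Compounds were scored for reversing the slow growth caused by influenza A NS1 in S. cerevisiae, measured by optical density at 600 nm. Assay medium contained 2% galactose at pH 6.0; NS1-free yeast of the same strain were the positive control.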
Pf growth 96h – P. falciparum growth inhibition at 96 hours; P. falciparum luciferase reporter growth, 96 h; Potency, µM (series often up to 28.7 µM), for inactives: at the top dose activity change, negative = inhibition, most hits filed as inhibitors; actives 6.9% (n = 320,000); also: potency is read from the fitted curve at half-maximal effect; % is scaled to controls: 0 for no effect and ±100 for the full control effect
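96 h incubation, 37 C, 5% CO2, of luciferase-reporter P. falciparum-infected RBCs (2% hematocrit, 0.05% parasitemia final) with test compounds; endpoint luminescence.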
SARS PLP yeast – blocks SARS-CoV papain-like protease in a yeast assay; S. cerevisiae expressing SARS-CoV PLpro, growth rescue; Potency, µM (series often up to 32.9 µM), without a hit: at the top dose activity, positive = growth rescue, actives largely listed as activators; actives 0.19% (n = 330,000); calls by dose curve; also: potency is read from the fitted curve at half-maximal effect; 0% is about no effect; nearly all actives have a fitted effect of over 55% in size
Shiga toxin inh – Shiga toxin inhibition; Vero cells, Shiga toxin protein synthesis inhibition reporter; inhibition, % at 38.7 µM; actives 9.2% (n = 290,000); AID 2315; in the data active = inhibition mostly above about 28%, no sharp cut-off; inactive = mostly below about 43%; also: 0% is about no effect
Pf growth 48h – inhibits P. falciparum growth in the first generation, 48 h; actives 5.9% (n = 310,000); P. falciparum luciferase growth in erythrocytes, 48 h; AID 504832; Potency, µM (doses to about 28.7 µM), without a hit: at the top dose activity change, negative = inhibition, most hits filed as inhibitors; also: potency is read from the fitted curve at half-maximal effect; % is scaled to controls: 0 for no effect and ±100 for the full control effect
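Luciferase-expressing parasites in RBCs, 2% Hct / 0.1% parasitemia final; RPMI 1640 + 0.5% Albumax; 37 C, 5% CO2, one generation; luminescence read-out, lower signal = inhibition.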
CHX counter – counter-screen for Shiga toxin inhibitors: cycloheximide protein synthesis inhibition | actives 12% (n = 300,000) | max response, % | AID 2314 | cell reporter, cycloheximide protein synthesis inhibition counterscreen; in the data active = max response mostly above about 13%, no sharp cut-off; inactive = mostly below about 14%; also: read at 38.3 µM for the half of the compounds with a filed dose; 0% is about no effect
An asterisk follows results filed as active; i = inactive; ? = inconclusive; . = no result given; [ ] = dose if it differs, or a comment. Unless noted, calls follow the shape of the dose curve; as a rule, active = well fitted inhibition curve with a large enough effect; inconclusive = small, poorly fitted or top-dose-only effect, or another doubt; inactive = no such curve, though single readings can be large or run the other way.

SMILES | NS1 function inh | Pf growth 96h | SARS PLP yeast | Shiga toxin inh | Pf growth 48h | CHX counter
CCN1CCN(c2ccc(S(=O)(=O)N3CCCCC3)cc2NC(=O)c2sccc2C)CC1 | . | ? | 3% | . | ? | .
O=C(OCc1ccccn1)c1ccc(COc2ccccc2Cl)o1 | -96% | ? | 1% | 34 | 13% | 30*
COc1ccc(C(=O)COC(=O)c2nc3nccc(C)n3n2)cc1F | . | -15% | 2% | . | -4% | .
COc1ccc(OCc2cc(C(=O)NCc3cccc(C)n3)no2)c(Cl)c1 | 0% | 41% | -11% | 138* | 6% | 61*
NC(=O)c1cccc([N+](=O)[O-])c1 | . | 52% | 3% | . | 34% | .
CCOC(=O)c1cc2c(ccn2C)n1CC(=O)N(CC)CC | 2% | 20% | 0% | 7 | 16% | -2
Brc1cnc2nc(SCc3nc4ccccc4[nH]3)[nH]c2c1 | ? | 34% | 1% | -2 | ? | 1
COc1ccc(N/N=C(/C(C)=O)N2CCCc3ccccc32)cc1 | -42% | 12µM* | 0% | 43 | 4% | 11
Cc1ccc2oc(=O)c3cnn(CC(=O)NCCN4CCOCC4)c3c2c1 | -10% | 9.3µM* | 9% | -1 | 13% | -2
CC(C)(Oc1ccc(Cl)cc1)C(=O)NCc1ccc(S(N)(=O)=O)cc1 | . | ? | 0% | -4 | -5%[5.75 µM] | -4
CCC(=O)Oc1cccc(C(=O)Nc2cccc(NC(=O)c3ccco3)c2)c1 | -2% | -27% | -5% | 14 | 0% | 4
CCOC(=O)Nc1ccc2c(CN3CCN(S(=O)(=O)c4ccc(C(C)C)cc4)CC3)cc(=O)oc2c1 | . | 10µM* | 3% | . | ? | .
Cc1ccc(-c2cc(C(F)F)nc(NCc3cccnc3)n2)cc1 | -97% | 17% | -39% | 3 | 13µM* | -1
CN(C)c1ccc(N=Nc2nc3ccccc3n2C)cc1 | -34% | ? | -14% | -13 | 4% | -9
Cc1ccc(NC(=S)Nn2cnnc2)cc1 | 3% | 7% | 1% | 2 | 11% | 0
O=C(COC(=O)C1=Cc2ccccc2OC1)NC1CCCC1 | -3% | 8% | -2% | 5 | 9% | 17*
O=C(COC(=O)c1ccccc1Br)NC1CCCC1 | -2% | 32% | 0% | 59* | 52% | 39*
O=c1cc(N2CCOCC2)cnn1-c1ccccc1 | 10% | 155% | 15% | 73* | 118% | 40*
Cc1ccc(C(=O)Nc2nc(COc3ccccc3)cs2)s1 | -41% | -16% | . | 82* | 7% | 31*
Cn1/c(=N/N=C/c2ccc(Cl)c([N+](=O)[O-])c2)sc2ccccc21 | -12% | 37% | -13% | -5 | 81% | 9
CN1CCN(S(=O)(=O)c2cccc(C#N)c2)C(c2ccccc2)C1 (stereo not drawn) | . | 25% | 4% | . | -13% | .
O=C(O)Cc1c(-c2ccccc2)c2cc(Cl)ccc2[nH]c1=O | 0% | -22% | -2% | -5 | 9% | 7
CCOC(=O)c1cc(C)sc1NC(=O)CSc1nnnn1C | 0% | 1.7µM* | -5% | -11 | -13% | -2
CCOC(=O)c1sc(NC(=O)/C=C/c2cnn(CC)c2C)c(C(=O)OCC)c1C | 12% | 8.3µM* | 2% | -1 | ? | -4
Cc1ccc(N2C(=O)N(CC(=O)NCc3ccccc3Cl)C(=O)C2C)cc1 (stereo not drawn) | . | -9% | 0% | 10 | 10µM* | 10
SMILES | NS1 function inh | Pf growth 96h | SARS PLP yeast | Shiga toxin inh | Pf growth 48h | CHX counter
COc1cccc(NC(=O)CSc2nnc(Cc3cccn3C)n2-c2ccc(F)cc2)c1 | 9% | 4.1µM* | -4% | 29* | ? | 19*
COc1cc(F)ccc1S(=O)(=O)N1CCN(c2ccccc2)CC1 | -15% | ? | -1% | 8 | 8% | -1
COc1ccc(-c2cc(=O)c3c(O)cc(O)cc3o2)cc1 | . | 18% | . | . | 3% | .
CC(=O)c1cccc(NC(=O)N(c2ccccc2)c2ccccc2)c1 | 12% | ? | 9% | . | ? | 3
O=C(Nc1nc(-c2cc3ccccc3o2)cs1)c1ccc(S(=O)(=O)N2CCCC2)cc1 | 3% | 13µM* | -12% | 14 | -28% | -6
COc1ccc(/C=N/Nc2nc(-c3cccc(S(=O)(=O)N4CCCC4)c3)cs2)c(OC)c1 | ? | ? | 3% | -4 | 13µM* | -1
COc1ccc(CN(C)C(=O)c2ccc(NC(=O)CC3SC(N4CCCC4)=NC3=O)cc2)c(OC)c1OC (stereo not drawn) | . | 5.9µM* | 3% | . | ? | .
Clc1ccc(N/N=C/c2cccnc2)cc1 | -33% | ? | -65% | 30* | -15% | 20
CCOc1ccc(NC(=O)COC(=O)Cn2cnc3ccccc32)cc1 | . | . | -4% | . | . | .
Cc1nc2sc(-c3ccccc3)nn2c(=O)c1Br | -23% | -15% | -8% | 94* | 113% | 56*
Cc1cc(=O)c2c(O)c3c(O)cc(=O)c4c3c3c(cc(O)c1c23)C(C)(C)C=4O | . | 1.5µM* | . | . | 2.7µM* | .
O=C(NCc1cccs1)C(=O)c1c[nH]c2ccccc12 | . | 101% | -6% | 90 | 115% | 33*
COC(=O)c1ccc(OC)c(CN2CCCN(Cc3cc(C)ccc3C)S2(=O)=O)c1 | -3% | 13% | -1% | -4 | 15µM* | -3
COc1ccc(N(C)S(=O)(=O)c2c(C)[nH]c(=O)[nH]c2=O)c(OC)c1 | 0% | 6.6µM* | 6% | 32 | 0% | -1
COc1cc(NC(=O)c2cccc(Br)c2)nc(OC)n1 | -8% | 2.9µM* | -2% | 71* | 187% | 40*
O=C(NCc1ccccc1F)C1CCCN1S(=O)(=O)c1ccc(Cl)cc1 (stereo not drawn) | 6% | -23% | 0% | -7 | -6% | -2
COc1ccc(S(=O)(=O)N2CCN=C2SCc2cccc(F)c2)cc1 | -20% | ? | 1% | 16 | 2% | 1
CC12CCC(C(=O)Nc3ccccc3)(C/C1=N\O)C2(C)C (stereo not drawn) | 6% | -1% | 2% | -16 | ? | 1
CCCOc1ccc(N2C(=O)CC(N3CCC(c4nncn4CC)CC3)C2=O)cc1 (stereo not drawn) | -233% | . | . | 34 | 5% | -3
CN1CCC(N(C)c2nc(-c3ccc([N+](=O)[O-])cc3)nc3ccccc23)CC1 | -29% | 1.5µM* | -5% | -12 | ? | -4
O=C(NCC1COCCO1)c1ccc2nc(Cc3cccc(Cl)c3)oc2c1 (stereo not drawn) | -24% | ? | 0% | 52* | 1% | 51*

Screening data as filed in PubChem BioAssay.
